This note sets out measurements from PubChem BioAssay AID602387 (Sanford-Burnham Center for Chemical Genomics, 2012).

Hit rate of the full screen: of about 2,300 compounds, about 30 (1%) were called active. A selection follows. A number with no mark means an inactive call.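 How the source made its calls: active means activation of at least 30% at 10 µM; inactive means the rest.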

The nature of the assay: spectral interference with molecular beacon fluorescence, confirmation, artefact control for DNMT1 inhibitor project, biochemical, fluorescent molecular beacon, single concentration (AID 602387).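 Further: DNMT1 catalytic domain with a HinP1I cleavage step and a FAM/dabcyl DNA beacon.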 Particulars: DNMT1 molecular beacon spectral interference counterscreen, fluorescence 485/520; at 10 µM; stronger effect = higher value.
For the compound `COc1ccc(Cl)cc1NC(=O)CCS(=O)(=O)c1ccc(Br)cc1`, the activation (fluorescence interference) is 3.16%.

In the case of `O=C(NNc1ccccn1)c1ccc(Cl)nc1`, the activation (fluorescence interference) is 1.8%.

For `CCN(C(=O)CSc1nc(N)cc(=O)[nH]1)C1CCS(=O)(=O)C1` (configuration not stated), the activation (fluorescence interference) was 2.08%.

For the compound `Cc1ccc(CNC(=O)CSc2nnc3c(n2)[nH]c2ccc(F)cc23)cc1`, the activation (fluorescence interference) was 3.05%.

As to `O=C(Oc1ccc(-c2nc(-c3ccccn3)no2)cc1)c1ccccc1`, the activation (fluorescence interference) is -1.62%.

For `CCOC(=O)N1CC=C2C(C#N)=C(N)C(C#N)(C#N)[C@H](c3cccs3)[C@H]2C1`, the activation (fluorescence interference) is 9.6%.

For the compound `CCNC(=O)C1CCCN(C(=O)c2cc(F)ccc2C)CC1` (configuration not stated), the activation (fluorescence interference) was 5%.

`C=CC1=C(C(=O)O)N2C(=O)[C@@H](NC(=O)/C(=N\OCC(=O)O)c3csc(N)n3)[C@H]2SC1`: the activation (fluorescence interference) is 7.32%.

On to `Oc1c(C(c2ccco2)N2CCC3(CC2)OCCO3)sc2ncnn12` (configuration not stated), for which the activation (fluorescence interference) is 3.04%.

As to `c1ccc2cc3c(NCCN4CCOCC4)ccnc3cc2c1`, the activation (fluorescence interference) was -0.48%.

Consider `C=CCn1c(=NC(=O)c2ccc(S(=O)(=O)N3CCCC3)cc2)sc2cc(NC(C)=O)ccc21`, for which the activation (fluorescence interference) is -2.75%.

`CCOc1ccccc1/C=c1\sc2nc(-c3ccco3)nn2c1=O`: the activation (fluorescence interference) was 3.15%.

Turning to `COc1ccc(NC(=O)CN(C)C(=O)c2cc(C3CC3)nn2-c2ccccc2)cc1`, the activation (fluorescence interference) is 0.09%.

As for `COc1ccc(NC(=O)CCn2ccnc2)c(OC)c1`, the activation (fluorescence interference) is 5.11%.

With `CCOc1cc(CN2CCCC(CO)(Cc3ccc(F)cc3F)C2)ccc1OC` (configuration not stated), the activation (fluorescence interference) is 4.08%.

Turning to `C=CC[C@@H](CC(=O)N[C@H](CO)Cc1ccccc1)C(=O)N[C@@H](COC(=O)[C@@H](CC=C)Cc1ccc(F)cc1)Cc1c[nH]c2ccccc12`, the activation (fluorescence interference) is 10.2%.

In the case of `CN(Cc1nc2ccc(F)cc2[nH]1)Cc1nc(CC2CC2)no1`, the activation (fluorescence interference) was 5.14%.

As for `CCCCCCc1cc2cc(-c3nnc(-c4ccccc4)o3)c(=O)oc2cc1O`, the activation (fluorescence interference) was -8.15%.

`O=C(CCS(=O)(=O)c1ccc(Br)cc1)NCCc1ccc(Cl)cc1`: the activation (fluorescence interference) was 1.71%.

As to `O=C(CSc1nc2ccccc2c(=O)[nH]1)Nc1nc(-c2ccc(Br)cc2)cs1`, the activation (fluorescence interference) was 1.36%.

With `O=C(COC(=O)c1ccccc1O)NCc1ccco1`, the activation (fluorescence interference) is 6.37%.

Turning to `CC(Oc1ccccc1)C(=O)Nc1oc(-c2ccco2)c(-c2ccco2)c1C#N` (configuration not stated), the activation (fluorescence interference) was 0.87%.

Turning to `O=C(Cn1nnc(-c2ccccc2)n1)N/N=C/c1ccc(-c2ccc(Cl)cc2)o1`, the activation (fluorescence interference) was 3.12%.

For `COc1ccc(CC(=O)Nc2ccc(-c3nnc(-c4ccc(C)cc4)o3)cc2)cc1`, the activation (fluorescence interference) is -5.84%.

In the case of `O=C(COc1ccc([N+](=O)[O-])cc1)Nc1ccc(N2CCCC2)cc1`, the activation (fluorescence interference) is 4.14%.

Take `Cc1onc(-c2ccccc2)c1C(=O)Nc1ccccc1C#N`: the activation (fluorescence interference) is 3.12%.

Take `Cc1cc2nc(-c3ccco3)c(Cc3cccc(F)c3)n2c(C)c1Br`: the activation (fluorescence interference) was 0.96%.

For the compound `Cc1ccc2[nH]c(=O)c(-c3nc4c(C)cccn4c3NCc3ccco3)cc2c1`, the activation (fluorescence interference) is -3.31%.

For `CCCCNC(=O)CCn1c(=O)c2ccccc2n(Cc2cc(C)ccc2C)c1=O`, the activation (fluorescence interference) was 1.75%.

`COc1ccc2c(c1)c(=O)c(C(=O)c1ccc(Cl)cc1)cn2CC(=O)Nc1ccc(F)cc1`: the activation (fluorescence interference) is -1.8%.

Take `CSc1ccc(CNC(=O)c2ccc(NC(=O)C3=CSCCO3)cc2)cc1`: the activation (fluorescence interference) is 4.08%.

Take `O=C(COc1ccc(/C=N/NC(=O)c2ccc(O)cc2)cc1)Nc1ccc([N+](=O)[O-])cc1`: the activation (fluorescence interference) was -12.5%.

For `CCOC(=O)C(NC(=O)CC(C)C)(Nc1sc2c(c1C(N)=O)CCCC2)C(F)(F)F` (configuration not stated), the activation (fluorescence interference) is 6.15%.

Turning to `c1ccc2cc3[nH]c(CN4CCCCC4)nc3cc2c1`, the activation (fluorescence interference) is 5.49%.

On to `CC(C)(C)N(Cc1ccccc1)C(=O)c1ccncc1`, for which the activation (fluorescence interference) was 4.75%.

In the case of `CN(CCOc1ccccc1)C(=O)c1cc(-c2ccco2)nc2ccccc12`, the activation (fluorescence interference) was 3.34%.

For the compound `Cc1ccccc1-n1cc(CNC(=O)CC2C(=O)NCCN2C/C=C/c2ccccc2)cn1` (configuration not stated), the activation (fluorescence interference) is 1.73%.

Turning to `COc1ccc(-n2c(SCC(=O)Nc3sc4c(c3C#N)CCCC4)nnc2-c2ccc(O)cc2)cc1`, the activation (fluorescence interference) was 1.12%.

With `CS(=O)(=O)c1ccc2c(c1)SC1=NC(=O)/C(=C/c3ccco3)C(=N)N12`, the activation (fluorescence interference) was 1.32%.

Consider `COc1ccc(C(=O)/C=C/c2ccc(-c3ccccc3)cc2)cc1CSCC(=O)O`, for which the activation (fluorescence interference) is -0.97%.

On to `O=C(COC(=O)/C=C/c1cn(-c2ccccc2)nc1-c1cccnc1)Nc1ccc(Cl)cc1Cl`, for which the activation (fluorescence interference) was -2.13%.

For the compound `CC1CN(C(=O)c2ccccc2NS(=O)(=O)c2cccc([N+](=O)[O-])c2)CC(C)O1` (configuration not stated), the activation (fluorescence interference) was 1.08%.

For the compound `CCOC(=O)/C(C#N)=C/c1ccc(OCC(=O)Nc2ccccc2)c(OC)c1`, the activation (fluorescence interference) was 6.65%.

On to `COc1ccc(Cc2nnc(NC(=O)Cc3cccs3)s2)cc1`, for which the activation (fluorescence interference) was -0.3%.

On to `CCOC(=O)c1c(NC(=S)NC(=O)/C=C/c2cccs2)sc(C)c1C`, for which the activation (fluorescence interference) is 2.75%.

Take `COC(=O)CCCCC1=CCC2C(=O)C=C(O)C2C1` (configuration not stated): the activation (fluorescence interference) was 10.1%.

In the case of `C=C(C)C(=O)Nc1cccc(C2=NOC3(C2)C[C@H](C(N)=O)N(C(=O)C(c2ccccc2)c2ccccc2)C3)c1` (some centres not stated), the activation (fluorescence interference) is -0.25%.

For the compound `O=C(c1cccs1)N1CCC(c2nc3ccccc3s2)CC1`, the activation (fluorescence interference) is 4.65%.

Consider `Cc1ccc(-c2cc(C(=O)NCc3cn(C)nc3C)c3cc(Br)ccc3n2)cc1`, for which the activation (fluorescence interference) is 2.74%.

With `COc1ccc(OCC(=O)NNC(=O)c2ccc(-c3ccccc3)cc2)cc1`, the activation (fluorescence interference) is 1.59%.

With `CCc1ccc(NC(=O)CS(=O)CC(=O)NCCCc2ccccc2)cc1` (configuration not stated), the activation (fluorescence interference) was 2.85%.

As for `COc1ccc(Br)cc1/C=N/Nc1ccc(S(=O)(=O)Nc2ccccc2C(=O)O)cc1[N+](=O)[O-]`, the activation (fluorescence interference) is -9.44%.
